{"source": "the supplement of paper PMC8975748", "note": "Structures can show the parent of a compound that is named as a salt."}
{"test_system": "Saccharomyces cerevisiae BY4741 SeMeCo community", "test": "z-score of subpopulation abundance vs DMSO median, subpopulation auxotrophic for H; higher = larger share of this subpopulation than in DMSO controls", "conditions": "10 µM; 24 h; SM minimal medium; subpopulation (auxotrophy): H", "description": "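Fluorescent four-plasmid SeMeCo (self-establishing metabolically cooperating S. cerevisiae BY4741 community; plasmids pH-mRuby2, pL-mWasabi, pU-eCFP, pM-TagRFP657) was grown 24 h in minimal SM medium with each Selleck FDA-approved drug at 10 µM in 384-well plates. Cells were fixed and imaged by high-content confocal microscopy. For each auxotrophic subpopulation (and the prototroph), a z-score gives the deviation from the DMSO vehicle-control population median.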"}
{"smiles": "CC(C)=CCOc1c2occc2cc2ccc(=O)oc12", "note": "[Imperatorin]", "z-score of subpopulation abundance": 0.08}
{"smiles": "CCCCCCCCCCCCCCCC[n+]1ccccc1", "note": "[Cetylpyridinium Chloride]", "z-score of subpopulation abundance": 19.3}
{"smiles": "O=c1[nH]c2ccccc2n1CCCN1CCC(n2c(=O)[nH]c3cc(Cl)ccc32)CC1", "note": "[Domperidone]", "z-score of subpopulation abundance": 0.24}
{"smiles": "CCC1=C[C@H]2CN3CCc4c([nH]c5ccccc45)[C@](C(=O)OC)(C2)[C@H]13", "note": "[Catharanthine]", "z-score of subpopulation abundance": -0.99}
{"smiles": "C[C@H]1O[C@H](O[C@H]2[C@H](O)[C@@H](O)[C@@H](O)[C@H](O)[C@@H]2O)[C@@H](N)C[C@@H]1NC(=N)C(=O)O", "note": "[Kasugamycin hydrochloride]", "z-score of subpopulation abundance": 0.49}
{"smiles": "CC(NC(C)(C)C)C(=O)c1cccc(Cl)c1", "note": "(stereo not given) [Amfebutamone (Bupropion) HCl]", "z-score of subpopulation abundance": -0.63}
{"smiles": "CN1[C@@H]2CC[C@H]1C[C@@H](OC(=O)[C@H](CO)c1ccccc1)C2", "note": "[Hyoscyamine]", "z-score of subpopulation abundance": -0.74}
{"smiles": "COc1ccc2c(c1)[C@]13CCCC[C@@H]1[C@H](C2)N(C)CC3", "note": "[Dextromethorphan hydrobromide hydrate]", "z-score of subpopulation abundance": 0.44}
{"smiles": "CN(C)[C@@H]1C(=O)C(C(N)=O)=C(O)[C@@]2(O)C(=O)C3=C(O)c4c(O)cccc4[C@@](C)(O)[C@H]3C[C@@H]12", "note": "[Tetracycline HCl]", "z-score of subpopulation abundance": 1.08}
{"smiles": "CC[C@H]1CN2CC[C@]3(C(=O)Nc4ccccc43)[C@@H]2C[C@@H]1/C(=C\\OC)C(=O)OC", "note": "[Rhynchophylline]", "z-score of subpopulation abundance": -0.08}
{"smiles": "C[C@@H]1O[C@@H](O[C@H]2C[C@@H](O)[C@]3(CO)[C@H]4[C@H](O)C[C@]5(C)[C@@H](C6=CC(=O)OC6)CC[C@]5(O)[C@@H]4CC[C@]3(O)C2)[C@H](O)[C@H](O)[C@H]1O", "note": "[Ouabain]", "z-score of subpopulation abundance": -1.13}
{"smiles": "Cc1cc(C(C#N)c2ccc(Cl)cc2)c(Cl)cc1NC(=O)c1cc(I)cc(I)c1O", "note": "(stereo not given) [Closantel]", "z-score of subpopulation abundance": -0.23}
{"smiles": "CN(C)[C@@H]1C(=O)C(C(N)=O)=C(O)[C@@]2(O)C(=O)C3=C(O)c4c(O)cccc4[C@@](C)(O)[C@H]3[C@H](O)[C@@H]12", "note": "[Oxytetracycline Dihydrate]", "z-score of subpopulation abundance": 0.31}
{"smiles": "Nc1nc(N)nc(NC2CC2)n1", "note": "[Cyromazine]", "z-score of subpopulation abundance": 0.14}
{"smiles": "C[N+](C)(C)CCCCCCCCCC[N+](C)(C)C", "note": "[Decamethonium Bromide]", "z-score of subpopulation abundance": 0.07}
{"smiles": "COc1ccc2c3c([nH]c2c1)C(C)=NCC3", "note": "[Harmaline]", "z-score of subpopulation abundance": 2.23}
{"smiles": "CCN(C)C(=O)Oc1cccc([C@H](C)N(C)C)c1", "note": "[Rivastigmine]", "z-score of subpopulation abundance": -0.34}
{"smiles": "O=[N+]([O-])C(Br)(CO)CO", "note": "[Bronopol]", "z-score of subpopulation abundance": -0.52}
{"smiles": "CC[N+](C)(CC)CCOC(=O)C(O)(c1ccccc1)c1ccccc1", "note": "[Methylbenactyzine Bromide]", "z-score of subpopulation abundance": 0.06}
{"smiles": "CC1(C)SC2C(N)C(=O)N2C1C(=O)O", "note": "(stereo not given) [6-Aminopenicillanic acid]", "z-score of subpopulation abundance": 0.55}
{"smiles": "Nc1ccncc1", "note": "[4-Aminopyridine]", "z-score of subpopulation abundance": -0.01}
{"smiles": "CC(=O)OCC1=C(C(=O)O)N2C(=O)C(N)C2SC1", "note": "(stereo not given) [7-Aminocephalosporanic acid]", "z-score of subpopulation abundance": 0.4}
{"smiles": "N[C@@H]1C[C@H]1c1ccccc1", "note": "[Tranylcypromine (2-PCPA) HCl]", "z-score of subpopulation abundance": -0.67}
{"smiles": "CN(C)C(=O)Oc1ccc[n+](C)c1", "note": "[Pyridostigmine Bromide]", "z-score of subpopulation abundance": 0.16}
{"smiles": "CCCN1C[C@H](CSC)C[C@@H]2c3cccc4[nH]cc(c34)C[C@H]21", "note": "[Pergolide Mesylate]", "z-score of subpopulation abundance": -0.28}
{"smiles": "CCN(CC)CCOC(=O)C(O)(c1ccccc1)c1ccccc1", "note": "[Benactyzine hydrochloride]", "z-score of subpopulation abundance": -0.16}
{"smiles": "C=CCN1C[C@H](C(=O)N(CCCN(C)C)C(=O)NCC)C[C@@H]2c3cccc4[nH]cc(c34)C[C@H]21", "note": "[Cabergoline]", "z-score of subpopulation abundance": -0.38}
{"smiles": "CN[C@@H]1[C@@H](O)[C@@H](O[C@@H]2[C@@H](O)[C@H](O[C@H]3O[C@H]([C@@H](C)O)[C@@H](O)[C@H](O)[C@H]3N)[C@@H](N)C[C@H]2N)OC[C@]1(C)O", "note": "[Geneticin (G418 Sulfate)]", "z-score of subpopulation abundance": -0.21}
{"smiles": "NCCc1c[nH]c2ccc(O)cc12", "note": "[Serotonin HCl]", "z-score of subpopulation abundance": -1.54}
{"smiles": "CC(C)N(CCC(C(N)=O)(c1ccccc1)c1ccccn1)C(C)C", "note": "(stereo not given) [Disopyramide]", "z-score of subpopulation abundance": 1.28}
{"smiles": "CCOC(=O)Nc1ccc(NCc2ccc(F)cc2)cc1N", "note": "[Retigabine 2HCl]", "z-score of subpopulation abundance": 1.44}
{"smiles": "CNC1CC(N)C(O)C(OC2OC(CO)C(O)C3OC4(OC(C(N)CO)C(O)C(O)C4O)OC23)C1O", "note": "(stereo not given) [Hygromycin B]", "z-score of subpopulation abundance": -0.88}
{"smiles": "CN1c2ccccc2C(NCCCCCCC(=O)O)c2ccc(Cl)cc2S1(=O)=O", "note": "(stereo not given) [Tianeptine sodium]", "z-score of subpopulation abundance": -0.28}
{"smiles": "CN1C(=O)COc2c(C(=O)NC3CN4CCC3CC4)cc(Cl)cc21", "note": "(stereo not given) [Azasetron HCl]", "z-score of subpopulation abundance": -0.91}
{"smiles": "COC(=O)C1=CCCN(C)C1", "note": "[Arecoline HBr]", "z-score of subpopulation abundance": 0.32}
{"smiles": "COc1ccc(C=O)cc1", "note": "[p-Anisaldehyde]", "z-score of subpopulation abundance": -0.35}
{"smiles": "COc1ccc2[nH]cc(CCN)c2c1", "note": "[5-Methoxytryptamine]", "z-score of subpopulation abundance": -0.85}
{"smiles": "CN1[C@@H]2CC[C@H]1C[C@@H](OC(=O)C(CO)c1ccccc1)C2", "note": "(stereo not given in full) [Atropine sulfate monohydrate]", "z-score of subpopulation abundance": -0.43}
{"smiles": "CN1[C@@H]2C[C@@H](OC(=O)[C@H](CO)c3ccccc3)C[C@H]1[C@@H]1O[C@@H]12", "note": "[Scopolamine HBr]", "z-score of subpopulation abundance": -0.96}
{"smiles": "CC(=O)O[C@H]1C[C@@H]2CC[C@@H]3[C@H](CC[C@@]4(C)[C@H]3C[C@H]([N+]3(C)CCCCC3)[C@@H]4OC(C)=O)[C@@]2(C)C[C@@H]1[N+]1(C)CCCCC1", "note": "[Pancuronium dibromide]", "z-score of subpopulation abundance": -0.63}
